tim23-1 inh: growth inhibitors of tim23-1 mutant yeast, primary screen, luminescence, uHTS; S. cerevisiae tim23-1 growth, BacTiter-Glo luminescence, 24 h; inhibition, % at 20 µM; hit rate 1.3% among 330,000; AID 463212, 2010;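 active = growth inhibition of the mutant yeast at or above 50%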;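 note: temperature-sensitive mutant grown at 25 °C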
TIM10 inh: growth inhibitors of isogenic TIM10 control yeast, primary screen, counter-screen for tim10-1 yeast inhibitor project, luminescence, uHTS; S. cerevisiae TIM10 strain growth, BacTiter-Glo luminescence, 24 h; inhibition, % at 10 µM; hit rate 1.4% among 330,000; AID 463195, 2010;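 active = inhibition of 40% or more at the single tested concentration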;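 note: wild-type TIM10 isogenic control strain grown at permissive 25 °C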
tim10-1 inh: growth inhibitors of tim10-1 mutant yeast, primary screen, luminescence, uHTS; S. cerevisiae tim10-1 ts strain growth, BacTiter-Glo, 24 h; inhibition, % at 20 µM; hit rate 2.2% among 330,000;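 active = inhibition of at least 40%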;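 note: mutant grown at 25 °C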
Mdm2 MdmX PPI: inhibitors of human Mdm2-MdmX association, primary screen, cell-based, luminescence, split luciferase, SaOS-2, uHTS; Protein Mdm4 (Homo sapiens) + E3 ubiquitin-protein ligase Mdm2 (Homo sapiens), …; inhibition, % at 8 µM; SaOS-2 split-luciferase Mdm2/MdmX complementation; hit rate 3% among 330,000; AID 485346, 2010;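 active = inhibition of at least 50% at 8 µM in the primary screen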
MPTP inh: mitochondrial permeability transition pore inhibitors, primary screen, biochemical, isolated mouse mitochondria, absorbance; Ca2+ swelling absorbance, 30 min; hit rate 1.4% among 360,000; inhibition, % at 10 µM;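 active = inhibition of 50% or more, scaled per plate between neutral and stimulator controls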
Rh123 counter: fluorescence retest of MPTP screen hits in isolated mitochondria, single concentration | inhibition, % at 10 µM | shares compounds with MPTP inh | hit rate 78% among 5,000 | membrane potential, Rhodamine 123 fluorescence; in the data active = inhibition above about 22%
MPTP swell DR: mitochondrial permeability transition pore inhibitors, dose response, biochemical, absorbance, uHTS hits; hit rate 58% among 780; IC50, µM; shares compounds with MPTP inh; isolated mitochondria swelling; in the data active = IC50 below about 20 µM
MPTP cs DR: fluorescent counter-screen in isolated mitochondria, dose response, counter-screen for MPTP inhibitor project, biochemical, fluorescence, uHTS hits | shares compounds with MPTP inh | isolated mitochondria counterscreen, fluorescence read-out | IC50, µM | hit rate 49% among 780 | AID 651564, 2012; in the data active = IC50 below about 80 µM
A number is an active result. Only some compounds are listed: those with a hit (about 6.3% of all), similar ones and a draw of the others.

O=C1NC(=S)S/C1=C\c1ccc(SCc2ccccc2)o1 was read as MPTP inh 78 and Rh123 counter 62.
For N#CCCn1c(SCC(=O)NCc2ccco2)nc2ccccc21 the results were tim23-1 inh inactive, TIM10 inh inactive, tim10-1 inh inactive, Mdm2 MdmX PPI inactive, MPTP inh 74, Rh123 counter inactive, MPTP swell DR inactive and MPTP cs DR inactive.
Screening COc1ccc(C)c2sc(N(CCCN(C)C)C(=O)c3ccc(S(=O)(=O)N4CCc5ccccc5C4)cc3)nc12 returned MPTP inh 96 and Rh123 counter inactive.
`COC(=O)CC1=NN(c2ccccc2)C(=O)/C1=C\c1ccc(OC)cc1` gave tim23-1 inh inactive, TIM10 inh inactive, tim10-1 inh inactive, Mdm2 MdmX PPI inactive and MPTP inh inactive.
O=S(=O)(c1ccc(NC(=S)NCc2ccco2)cc1)N1CCCCC1 was read as tim23-1 inh inactive, TIM10 inh inactive, tim10-1 inh inactive, Mdm2 MdmX PPI inactive, MPTP inh 79 and Rh123 counter 92.
For CC(C)Oc1cc(F)ccc1-c1cc(C(=O)NCc2cccs2)[nH]n1 the results were MPTP inh inactive.
Screening CCOc1ccccc1CNc1ccc(O)cc1 returned MPTP inh inactive.
Screening O=C(CC1SC(=Nc2ccc(OC(F)F)cc2)N(CCC2=CCCCC2)C1=O)Nc1ccccc1F (configuration not stated) returned tim23-1 inh inactive, TIM10 inh inactive, tim10-1 inh inactive, Mdm2 MdmX PPI inactive, MPTP inh 96 and Rh123 counter 72.
`CC(C)Cn1c(N)c(C(=O)COC(=O)c2cc(C(F)(F)F)nc3ccccc23)c(=O)n(C)c1=O` gave tim23-1 inh inactive, TIM10 inh inactive, tim10-1 inh inactive and Mdm2 MdmX PPI inactive.
Screening CC(C)OC(=O)C(=O)NNc1ccccc1 returned tim23-1 inh inactive, TIM10 inh inactive, tim10-1 inh inactive, Mdm2 MdmX PPI inactive and MPTP inh inactive.
Screening Cc1ccc(/C=N/NC(=O)c2nnn(-c3nonc3N)c2CNc2ccccc2)cc1 returned tim23-1 inh inactive, TIM10 inh inactive, tim10-1 inh inactive, Mdm2 MdmX PPI inactive and MPTP inh inactive.
Nc1nonc1C(=O)NCCNCc1cc(Br)ccc1OCc1ccc(F)cc1 was read as tim23-1 inh inactive, TIM10 inh inactive, tim10-1 inh inactive, Mdm2 MdmX PPI inactive, MPTP inh 65 and Rh123 counter 72.
`O=C(Nc1ccccc1)Nc1ccc(-n2ccc(C(F)(F)F)n2)cc1` gave tim23-1 inh inactive, TIM10 inh inactive, tim10-1 inh inactive, Mdm2 MdmX PPI inactive, MPTP inh 79 and Rh123 counter 82.
For COc1ccc(Cl)cc1N/C(N)=N/c1nc(CSc2ccc(C)cc2)cc(=O)[nH]1 the results were tim23-1 inh inactive, TIM10 inh inactive, tim10-1 inh inactive, Mdm2 MdmX PPI inactive and MPTP inh inactive.
`CCCn1c(=O)[nH]c(=O)c2c1nc(-c1ccc(OC(F)F)c(OC)c1)n2CCOC` gave tim23-1 inh inactive, TIM10 inh inactive, tim10-1 inh inactive, Mdm2 MdmX PPI inactive, MPTP inh 80, Rh123 counter inactive, MPTP swell DR inactive and MPTP cs DR inactive.
`CC1(C(=O)NS(=O)(=O)c2ccc(F)cc2F)CCN1C(=O)CC(c1ccccc1)c1ccccc1` (configuration not stated) gave MPTP inh inactive.
Cc1ccc(NC(=S)NCCSc2ccc(Cl)cc2)cc1 was read as tim23-1 inh inactive, TIM10 inh inactive, tim10-1 inh inactive, Mdm2 MdmX PPI inactive, MPTP inh 100 and Rh123 counter 99.
OCCN1CCN(c2nc(-c3ccccc3)c3cc(Cl)ccc3n2)CC1 was read as tim23-1 inh inactive, TIM10 inh inactive, tim10-1 inh inactive, Mdm2 MdmX PPI inactive, MPTP inh 80, Rh123 counter inactive, MPTP swell DR 9.2 and MPTP cs DR inactive.
CCOC(=O)c1ccc(NC(=O)c2nc[nH]c2C(=O)N(C)CCO)cc1 was read as MPTP inh inactive.
For CN1CCN(CCCC(=O)c2ccc(C3CCCC3)cc2)CC1 the results were tim23-1 inh inactive, TIM10 inh inactive, tim10-1 inh inactive, Mdm2 MdmX PPI inactive, MPTP inh 79, Rh123 counter inactive, MPTP swell DR 5.9 and MPTP cs DR 19.
CCC(C)NC(=O)c1cc(-c2ccccc2O)on1 (configuration not stated) was read as tim23-1 inh inactive, TIM10 inh inactive, tim10-1 inh inactive, Mdm2 MdmX PPI inactive, MPTP inh 53, Rh123 counter inactive, MPTP swell DR inactive and MPTP cs DR inactive.
For O=C(NCc1cccnc1)c1ccc(COc2ccc(Cl)cc2)cc1 the results were tim23-1 inh inactive, TIM10 inh inactive, tim10-1 inh inactive, Mdm2 MdmX PPI inactive, MPTP inh 66 and Rh123 counter 63.
For CSc1nc(Oc2cccc(C(F)(F)F)c2)cc(C(F)(F)F)n1 the results were tim23-1 inh inactive, TIM10 inh inactive, tim10-1 inh inactive, Mdm2 MdmX PPI inactive, MPTP inh 55, Rh123 counter inactive, MPTP swell DR 11 and MPTP cs DR inactive.
`Cc1ccc(C)c(NC(=O)c2cc3ccccn3n2)c1` gave tim23-1 inh inactive, TIM10 inh inactive, tim10-1 inh inactive, Mdm2 MdmX PPI inactive, MPTP inh 53, Rh123 counter inactive, MPTP swell DR inactive and MPTP cs DR inactive.
Screening COc1cccc(CNC2CCCc3ccccc32)c1OC (configuration not stated) returned tim23-1 inh inactive, TIM10 inh inactive, tim10-1 inh inactive, Mdm2 MdmX PPI inactive, MPTP inh 60, Rh123 counter inactive, MPTP swell DR inactive and MPTP cs DR inactive.
For Cc1ccc(-c2noc(C3CCN(S(=O)(=O)c4ccc5c(c4)OCCO5)CC3)n2)o1 the results were tim23-1 inh inactive, TIM10 inh inactive, tim10-1 inh inactive, Mdm2 MdmX PPI inactive, MPTP inh 52 and Rh123 counter 64.
For Cc1occc1C(=O)N/N=C/C=C/c1ccccc1 the results were tim23-1 inh inactive, TIM10 inh inactive, tim10-1 inh inactive, Mdm2 MdmX PPI inactive and MPTP inh inactive.
